According to PubChem BioAssay AID1376 (SRMLSC, 2008):
The campaign covered roughly 220,000 compounds. About 530 (0.24%) were called active. Cut-off read from the data, not from the text of the source: active = inhibition above about 13%; inconclusive = no clear call, values can overlap the other calls; inactive = below that. Shown is part of a subset that was picked to be rich in actives. Entries with a potency or affinity are not part of this list.

The compounds below were run against Bifunctional protein GlmU (Mycobacterium tuberculosis (strain ATCC 25618 / H37Rv)) (UniProt P9WMN3) (assay: inhibition of mycobacterial GlmU enzyme – biochemical, glucosamine-1-phosphate acetyltransferase (AID 1376;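 note: 0% = complete reaction with vehicle and 100% = reaction without substrate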)). Settings: M. tuberculosis GlmU acetyltransferase enzyme assay; hits give high values;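 tested at 30 µM in the primary screen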.
Chain of Bifunctional protein GlmU (Mycobacterium tuberculosis (strain ATCC 25618 / H37Rv)) (P9WMN3 whole entry, looked up): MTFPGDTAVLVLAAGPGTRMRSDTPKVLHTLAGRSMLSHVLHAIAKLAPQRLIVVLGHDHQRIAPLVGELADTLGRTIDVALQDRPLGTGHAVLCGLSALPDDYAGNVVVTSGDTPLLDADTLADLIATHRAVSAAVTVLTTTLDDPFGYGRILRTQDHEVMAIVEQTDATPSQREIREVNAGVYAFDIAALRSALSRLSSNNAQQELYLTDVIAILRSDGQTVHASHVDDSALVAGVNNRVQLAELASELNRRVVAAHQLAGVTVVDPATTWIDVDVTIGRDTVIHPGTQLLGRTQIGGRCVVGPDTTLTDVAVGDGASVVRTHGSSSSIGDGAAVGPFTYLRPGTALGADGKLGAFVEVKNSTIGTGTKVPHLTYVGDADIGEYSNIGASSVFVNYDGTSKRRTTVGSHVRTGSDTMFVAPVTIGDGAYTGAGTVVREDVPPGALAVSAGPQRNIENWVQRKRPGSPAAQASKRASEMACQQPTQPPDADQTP
`CCn1c(SCC(=O)OCC(=O)N2c3ccccc3NC(=O)C2(C)C)nnc1-c1ccco1` was tested, and the inhibition was 3.17% (inactive).
With `Cc1ccc2c(c1)cc(CN(Cc1cccs1)C(=O)c1ccco1)c1nnnn12` the inhibition was -1.3% (inactive).
`CCOC(=O)CSc1nc2sc(C)c(C)c2c(=O)n1C` was tested, and the inhibition was 3.47% (inactive).
For `O=C1CC(N2CCN(Cc3ccc(Cl)cc3)CC2)C(=O)N1CCc1ccccc1` (stereo unspecified), the inhibition was -4.79% (inactive).
In the case of `COc1ccccc1NC(=O)CCC(=O)N(Cc1ccc(OC)c(OC)c1)c1nccs1`, the inhibition is reported as -2.21% (inactive).
With `COc1ccc(C(C(=O)NC(C)(C)C)N(CC2CCCO2)C(=O)CCC(=O)Nc2cc(C)on2)cc1` (stereo unspecified) the inhibition was 16.9% (active).
In the case of `CC(C)(Oc1ccc(CCNC(=O)c2ccc(-c3ccc(Cl)cc3)o2)cc1)C(=O)O`, the inhibition is reported as 8.95% (inactive).
For `COc1cccc2c1OC1(C)CC2NC(=O)N1` (stereo unspecified), the inhibition was 7.2% (inactive).
`CCCOC(=O)C1C2C=CC(C3CC23)C1C(=O)OCC(=O)c1ccccc1` (stereo unspecified) was tested, and the inhibition was 2.44% (inactive).
With `COc1cccc2sc(NNC(=O)C3COc4ccccc4O3)nc12` (stereo unspecified) the inhibition was 6.49% (inactive).
`CC(C)(C)C(=O)COC(=O)c1cccc(NC(=O)c2ccco2)c1` was tested, and the inhibition was 3.57% (inactive).
`CC1Oc2ccccc2C=C1/C=N/Nc1ccc(C(=O)O)cc1` (stereo unspecified) was tested, and the inhibition was 4.4% (inactive).
`COc1ccc(OCCCC(=O)Nc2cc([N+](=O)[O-])ccc2C)cc1` was tested, and the inhibition was 0.05% (inactive).
In the case of `Cc1c(Cl)cccc1-n1c(SCC(=O)N2CCC(C(=O)O)CC2)nnc1-c1ccncc1`, the inhibition is reported as -2.06% (inactive).
For `Cc1cc([N+](=O)[O-])nn1CCCC(=O)Nc1c(C)n(C)n(-c2ccccc2)c1=O`, the inhibition was -7.37% (inactive).
With `CCSc1nc2ccccc2c(=O)n1C1CCOC(C)(C)C1` (stereo unspecified) the inhibition was 7.35% (inactive).
For `Cc1ccc(-n2nc3c(c2NC(=O)CCC2CCCCC2)CS(=O)C3)cc1` (stereo unspecified), the inhibition was 4.09% (inactive).
For `Cc1ccc(CNC(=O)c2ccc3c(=O)[nH]c4c(C(=O)NCC5CCCO5)sc(=S)n4c3c2)cc1` (stereo unspecified), the inhibition was 13.2% (active).
For `CCSc1nnc(NS(=O)(=O)c2ccc(C)cc2)s1`, the inhibition was -1.65% (inactive).
With `COC(=O)c1ccccc1NC(=O)N1CCN(c2ccccc2)CC1` the inhibition was -3.35% (inactive).
For `Cc1ccccc1NS(=O)(=O)c1ccc2c(c1)NC(=O)CO2`, the inhibition was 13.3% (active).
For `O=C1NC(=O)/C(=C\c2ccc(O)cc2O)S1`, the inhibition was 12.9% (active).
`Cc1ccc(C[n+]2cccc(-c3ccccc3)c2)c(C)c1` was tested, and the inhibition was -2.52% (inactive).
For `Cc1ccc(NC(=O)Cn2sc3nc(C)cc(C)c3c2=O)c(Cl)c1`, the inhibition was 2.26% (inactive).
With `C/C(=N\NC(=O)c1cccc(Cl)c1)c1cccc(NC(=O)c2ccco2)c1` the inhibition was 4.79% (inactive).
In the case of `O=C(c1ccccc1F)N1CCN(c2ccc([N+](=O)[O-])c(NCc3cccnc3)c2)CC1`, the inhibition is reported as 4.22% (inactive).
With `COC(=O)c1cc(OC)cc(O)c1C(=O)c1c(O)cc(C)cc1O` the inhibition was 1.11% (inactive).
`CCOC(=O)Cc1csc(NC(=O)c2ccco2)n1` was tested, and the inhibition was 4.22% (inactive).
For `Fc1ccc(OCc2nc3ccccc3s2)cc1`, the inhibition was 0.65% (inactive).
In the case of `COc1ccc(C(c2c(O)nc[nH]c2=O)c2c(O)nc[nH]c2=O)cc1`, the inhibition is reported as 0.27% (inactive).
`N#C/C(=C\c1ccc(C(=O)O)cc1)c1nc2sc3c(c2c(=O)[nH]1)CCCC3` was tested, and the inhibition was 14.3% (active).
In the case of `CCNCCNc1ccc(Cl)cc1[N+](=O)[O-]`, the inhibition is reported as 0.23% (inactive).
For `CC(C1CC2CCC1C2)n1c(-c2ccco2)n[nH]c1=S` (stereo unspecified), the inhibition was -2.34% (inactive).
In the case of `CC1CN(C(=O)c2ccncc2)CC(C)O1` (stereo unspecified), the inhibition is reported as 2.56% (inactive).
`COc1ccc(/C=N/Nc2nc3ccccc3s2)cc1O` was tested, and the inhibition was -3.48% (inactive).
`CC(C)N1CCC(N2CCN(Cc3ccc4nsnc4c3)CC2CCO)CC1` (stereo unspecified) was tested, and the inhibition was -6.91% (inactive).
`CC1(C)OC(=O)C(=Cc2ccc(-c3ccc(S(N)(=O)=O)cc3)o2)C(=O)O1` was tested, and the inhibition was -2.03% (inactive).
`Cc1ccc(C)c(NCc2ccccc2CO)c1` was tested, and the inhibition was -3.27% (inactive).
In the case of `COc1ccc(CNC(=O)CCSCc2cccc(Cl)c2)cc1`, the inhibition is reported as 3.22% (inactive).
With `O=C1/C(=C/c2cccs2)SC(=S)N1NS(=O)(=O)c1ccccc1` the inhibition was 11.6% (inactive).
With `CCCCCCCCCCCC1=C(O)C(=O)C=C(O)C1=O` the inhibition was 1.77% (inactive).
`CCc1ccc(N2CCN(C(=O)N3CCOCC3)CC2)cc1` was tested, and the inhibition was -4.7% (inactive).
With `CCOC(=O)c1cnc2c(c(C)nn2C)c1Oc1ccccc1F` the inhibition was 3.91% (inactive).
`CC1=Nc2ccccc2/C1=C/c1c(N)n2c(S(=O)(=O)C(C)C)nsc2nc1=O` was tested, and the inhibition was 6.27% (inactive).
In the case of `CCOC(=O)c1cnc(SCC(=O)c2ccc3c(c2)OCCO3)nc1N`, the inhibition is reported as -5.31% (inactive).
For `O=C(CSc1nnc(-c2cccs2)n1-c1ccccc1)NCc1ccc2c(c1)OCO2`, the inhibition was 4.61% (inactive).
In the case of `Cc1cccc(N=C2NC(=O)/C(=C/C=C/c3ccco3)S2)c1`, the inhibition is reported as 13.5% (active).
`CC(C)CCN(CCC(C)C)C(=O)Cc1c(O)c2ccccc2[nH]c1=O` was tested, and the inhibition was -2.47% (inactive).
For `COc1ccccc1C(=O)NCCCN1CCCC1=O`, the inhibition was -0.52% (inactive).
In the case of `S=C1NC2(CCS1)Oc1ccccc1C1CC(c3ccccc3)=NN12` (stereo unspecified), the inhibition is reported as -6.7% (inactive).
For `O=C(CN(CC1CCCO1)S(=O)(=O)c1ccc(S(=O)(=O)NCC2CCCO2)cc1)Nc1ccccc1` (stereo unspecified), the inhibition was 5.97% (inactive).
`CCc1ccc(C(=O)N/N=C/c2cccc3ccccc23)nc1` was tested, and the inhibition was -1.08% (inactive).
With `Cc1cccc(C(=O)NC(Oc2ccccc2)C(Cl)(Cl)Cl)c1` (stereo unspecified) the inhibition was 0.69% (inactive).
In the case of `O=C(c1coc(=O)c(Br)c1)N1CCCc2ccccc21`, the inhibition is reported as -0.3% (inactive).
With `COc1cc(/C=N/NC(=O)c2cccnc2)ccc1OS(=O)(=O)c1cc(C)ccc1C` the inhibition was -3.66% (inactive).
With `O=C(O)C(Cl)Cl` the inhibition was 2.18% (inactive).
With `CCOC(=O)c1c(NC(=O)CN2CCCCC2)sc(CN(C)C)c1-c1ccccc1` the inhibition was -2.86% (inactive).
In the case of `COc1ccc(NCC(=O)Nc2ccccc2C#N)cc1Cl`, the inhibition is reported as 16.5% (active).
In the case of `COC1=CC(=O)C(O)=C(CCCCCCC/C=C/CCCCCCCC2=C(O)C(=O)C=C(OC)C2=O)C1=O`, the inhibition is reported as 14.3% (active).
`Cc1ccccc1OCC(O)Cn1c(Br)nc2c1c(=O)[nH]c(=O)n2C` (stereo unspecified) was tested, and the inhibition was 1.77% (inactive).
For `Cc1ccc(N=Nc2c(=O)[nH]n3c(=O)cc(C)[nH]c23)cc1`, the inhibition was 9.14% (inactive).
In the case of `O=C(COc1cccnc1[N+](=O)[O-])Nc1ccc2c(c1)OC(F)(F)O2`, the inhibition is reported as 3.24% (inactive).
In the case of `CCn1c(-c2ccc(N)cc2)nc2ccccc21`, the inhibition is reported as 4.62% (inactive).
`CC(=O)Nc1ccc(OCC(O)CN2CCN(c3cccc(Cl)c3)CC2)cc1` (stereo unspecified) was tested, and the inhibition was -0.54% (inactive).
For `CN(C)c1nc(OCCNC(=O)Nc2ccccc2)nc(N2CCCCC2)n1`, the inhibition was 1.41% (inactive).
For `CCOc1cccc(NC(=O)/C(C#N)=C/c2cccnc2)c1`, the inhibition was 13.3% (active).
